Assays:
Conditions in all cases: concentration: 1 μM,replicates: in singlicate; n = 1
[1] = tested on: CAMK1
[2] = tested on: CAMK2A
[3] = tested on: CAMK2B
[4] = tested on: CAMK2D
[5] = tested on: CAMK2G
[6] = tested on: CAMK4
[7] = tested on: CAMKK1
[8] = tested on: CAMKK2
[9] = tested on: CASK
[10] = tested on: T1, CDC2L1
T1 construct: gene CDK11B
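Further: KINOMEscan kinase panel screen.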

Row | Structure (SMILES) | %Inh [1] | %Inh [2] | %Inh [3] | %Inh [4] | %Inh [5] | %Inh [6] | %Inh [7] | %Inh [8] | %Inh [9] | %Inh [10]
1 | O=C(Nc1ccccc1)c1cccc(Oc2ccc3nccn3n2)c1 | 0% | 0% | 12% | 14% | 0% | 0% | 6% | 0% | 8% | 96%
2 | Cc1n[nH]c2cc(Nc3ccnc(Nc4cccc(CN5CCOCC5)c4)n3)ccc12 [GW682569] | 43% | 0% | 0% | 5% | 0% | 0% | 21% | 13% | 0% | 7%
3 | CC(=O)Nc1ccc(-c2cc3ncnc(SCC(=O)O)c3s2)cc1 | 0% | 55% | 58% | 21% | 18% | 23% | 90.6% | 92.3% | 8% | 9%
4 | Cn1ccc2ncnc(Oc3ccc(NC(=O)Nc4cc(C(C)(C)C)on4)c(Cl)c3)c21 | 17% | 100% | 100% | 4% | 14% | 0% | 6% | 22% | 0% | 0%
5 | O=C(Nc1cccc(C(F)(F)F)c1)c1cccc(Oc2ccc3nccn3n2)c1 | 1% | 0% | 0% | 0% | 0% | 0% | 8% | 0% | 17% | 1%
6 | COc1cc(Nc2nccc(N3CCC(NC(=O)c4cccc(C#N)c4)C3)n2)cc(OC)c1OC (stereo not drawn) [GSK1379751] | 3% | 0% | 0% | 0% | 17% | 0% | 0% | 3% | 3% | 0%
7 | COc1cc2nccc(Nc3ccc(Oc4ccccc4)cc3)c2cc1OC.Cl [GI261656] | 20% | 0% | 0% | 16% | 18% | 0% | 7% | 17% | 0% | 0%
8 | O=c1[nH]cc(-c2ccc(O)cc2)c2sc(-c3ccncc3)cc12 [GSK1033723] | 6% | 0% | 0% | 4% | 29% | 0% | 15% | 15% | 15% | 0%
9 | CCn1c(-c2nonc2N)nc2cncc(CNC3CCNCC3)c21.Cl [SB-747651] | 19% | 0% | 0% | 5% | 17% | 71% | 1% | 16% | 16% | 0%
10 | CCN1CCN(CCCC(=O)Nc2n[nH]c3nc(-c4ccc(O)cc4)c(Br)cc23)CC1 [SB-731579] | 0% | 0% | 0% | 0% | 0% | 10% | 0% | 0% | 0% | 0%
11 | Cn1ccc2ncnc(Oc3ccc(NC(=O)Nc4cccc(C(F)(F)F)c4)c(Cl)c3)c21 | 4% | 0% | 0% | 7% | 0% | 6% | 0% | 0% | 0% | 0%
12 | Cn1ccc2ncnc(Oc3ccc(NC(=O)Nc4cccc(C(F)(F)F)c4)c(F)c3)c21 | 0% | 6% | 8% | 6% | 10% | 15% | 18% | 19% | 0% | 19%
13 | Cl.Nc1n[nH]c2cc(-c3ccccn3)ccc12 [GSK2189892] | 23% | 0% | 0% | 2% | 24% | 0% | 0% | 9% | 0% | 1%
14 | CCCC(=O)Nc1n[nH]c2ncccc12 [SB-601436] | 0% | 13% | 0% | 0% | 0% | 0% | 0% | 0% | 0% | 0%
15 | FC(F)(F)c1cc(Br)cc(Nc2nccc(-c3cnn4ncccc34)n2)c1 [GW810578] | 23% | 0% | 6% | 21% | 28% | 0% | 45% | 59% | 22% | 0%
16 | O=C(NCC1CC1)c1ccc(-c2cc(C(=O)NC3CC3)ccc2F)cc1 [GW810445] | 0% | 0% | 0% | 0% | 0% | 0% | 0% | 0% | 41% | 0%
17 | CC(C)S(=O)(=O)N1CCN(Cc2ccc3c(c2)nc(NC(=O)c2ccsc2)n3C[C@H](O)c2ccccc2)CC1 [GW635815] | 25% | 0% | 0% | 11% | 39% | 0% | 44% | 61% | 22% | 0%

Row | Structure (SMILES) | %Inh [1] | %Inh [2] | %Inh [3] | %Inh [4] | %Inh [5] | %Inh [6] | %Inh [7] | %Inh [8] | %Inh [9] | %Inh [10]
18 | CS(=O)(=O)Nc1ccc(-c2ccnc3[nH]ccc23)cc1 [GSK993273] | 36% | 6% | 7% | 16% | 24% | 0% | 8% | 0% | 21% | 0%
19 | CCOC(=O)N1CCC(n2cnc(-c3ccc(F)cc3)c2-c2ccnc(N)n2)CC1 [SB-219952] | 0% | 0% | 0% | 0% | 8% | 12% | 0% | 0% | 0% | 11%
20 | COc1cccc(C2=C(Nc3cccc(Cl)c3)C(=O)NC2=O)c1 [SB-341556] | 1% | 22% | 0% | 14% | 27% | 0% | 3% | 4% | 43% | 0%
21 | Cc1ccc(CC(=O)N2CCc3cc(-c4cn(C)c5ncnc(N)c45)ccc32)cc1 [GSK2634758] | 7% | 0% | 0% | 16% | 22% | 0% | 5% | 19% | 7% | 0%
22 | CS(=O)(=O)c1cccc(CNc2nc(Nc3ccc4c(c3)[C@@H]3C[C@@H]4CNC3=O)ncc2C(F)(F)F)c1 | 1% | 0% | 0% | 0% | 0% | 0% | 41% | 15% | 0% | 0%
23 | Cl.c1ccc(Oc2ccc(Nc3ccnc4cc(-c5ccc(CN6CCNCC6)o5)ccc34)cc2)nc1 [GW567142] | 29% | 0% | 0% | 3% | 0% | 0% | 0% | 0% | 0% | 0%
24 | C[C@@H](Oc1cc(-n2cnc3cc(-c4ccncc4)ccc32)sc1C(N)=O)c1ccccc1Cl [GSK479719] | 4% | 0% | 0% | 0% | 0% | 0% | 18% | 54% | 29% | 0%
25 | NC(=O)Nc1sc(-c2ccc(F)cc2)cc1C(N)=O [GW789449] | 12% | 0% | 0% | 2% | 0% | 0% | 12% | 7% | 15% | 0%
26 | Cc1ccc(C(=O)Nc2ccc(Oc3ccc4nc(NC(=O)C5CC5)cn4c3)c(F)c2)c(=O)n1-c1ccccc1 | 0% | 0% | 0% | 0% | 3% | 10% | 11% | 10% | 12% | 0%
27 | OCCn1cc(-c2cnc3nnn(Cc4ccc5ncccc5c4)c3n2)cn1 | 0% | 0% | 0% | 0% | 0% | 0% | 0% | 0% | 0% | 11%
28 | COc1cccc(OC)c1C(=O)Nc1cccc(-c2nn3ccccc3c2-c2ccnc(Nc3cccc(F)c3)n2)c1 [GSK361065] | 19% | 27% | 6% | 0% | 0% | 0% | 4% | 0% | 15% | 0%
29 | COC(=O)Nc1nc2cc(Oc3ccc(NC(=O)Nc4cc(C(F)(F)F)ccc4Cl)cc3)ccc2[nH]1.Cl [GW697465] | 5% | 0% | 0% | 0% | 7% | 0% | 2% | 0% | 0% | 0%
30 | COC(=O)c1cccc(NC(=O)NC2CCN(c3ccnc(Nc4cc(OC)c(OC)c(OC)c4)n3)C2)c1 (stereo not drawn) [GSK1379767] | 35% | 0% | 0% | 0% | 26% | 0% | 13% | 19% | 2% | 0%
31 | CCn1c(-c2nonc2N)nc2cncc(Br)c21 [SB-738004] | 14% | 27% | 29% | 27% | 14% | 0% | 25% | 17% | 29% | 0%
32 | CC(C)c1nc(-c2cccc(NS(=O)(=O)c3ccccc3)c2)c(-c2ccnc(Nc3ccc4c(c3)CN(C)CC4)n2)s1 [GSK1649598] | 57% | 0% | 0% | 22% | 28% | 0% | 29% | 23% | 14% | 15%
33 | COc1ccc(Nc2nccc(N3CCC(NC(=O)c4cccc(C#N)c4)C3)n2)cc1 (stereo not drawn) [GSK1379730] | 0% | 0% | 0% | 0% | 6% | 0% | 8% | 10% | 0% | 0%
